Data as given in ChEMBL document CHEMBL1157539, “Thousands of chemical starting points for antimalarial lead identification” (Nature, 2010).

test system: HepG2; experiment: GSK_TCMDC: Percent inhibition of human HepG2 cell line. Test compounds present at 10uM.; type: functional

Point of comparison: CN1CCN(CCCN(Cc2csc(-c3ccc(CNCc4ccccc4)cc3)n2)S(=O)(=O)c2ccccc2)CC1.O=C(O)C(F)(F)F, Inhibition 17%. Against it:
- Oc1ccc2[nH]cc(C3CCN(CCC(c4ccccc4)c4ccccc4)CC3)c2c1 — higher, 27%
- CN1CCN(CC2(Nc3nccc(NCCc4cn(C)c5ccccc45)n3)CCCCC2)CC1 — higher, 67%
- CCn1ccc2c(N3CCCS3(=O)=O)cc(C(=O)N[C@@H](Cc3ccccc3)[C@H](O)CNC3CCCCC3)cc21 — lower, 0%
- COc1ccc(N2CCc3c(-c4cccc5cnccc45)cc(C)nc32)c(C)c1 — higher, 20%
- CC(C)c1ccc(CN(C)CCCCNC(=O)c2ccc(NC(=O)c3ccc(Cl)cc3)cc2)cc1 — the same, 17%
- COc1cccc(Nc2nccc(NCC(O)c3cccc(C(F)(F)F)c3)n2)c1 (stereo not given) — lower, 6%
- COC(=O)c1ccc(C2OC3(C(=O)c4ccccc4C3=O)C(OC)=C2Cl)cc1C(C)=O (stereo not given) — lower, 0%
- CC(C)(C)c1ccc(NC(=O)c2cccc(CN3CCN(Cc4cccc(O)c4)CC3)c2)cc1.O=C(O)C(F)(F)F — higher, 28%
- CCN(CC)CCCSc1ccc(-c2ccc(SCCCN(CC)CC)cc2)cc1 — higher, 38%
- CCOC(=O)c1ccc(N(CCCN(CCCN(c2ccc(C(=O)OCC)cc2)S(=O)(=O)c2ccc(C)cc2)CCc2ccc(O)cc2)S(=O)(=O)c2ccc(C)cc2)cc1 — lower, 0%
- N#CCCN1CCN(Cc2cccc(-c3ccc(-c4nc5cc(C(F)(F)F)ccc5[nH]4)cc3)c2)CC1.O=C(O)C(F)(F)F — higher, 23%
- COc1ccc(Nc2ncc(OC)c(Nc3ccccc3C(N)=O)n2)cc1N1CCN(C)CC1.O=CO — higher, 63%
- Br.CCCN(CCCCCCN(CCC)CCc1ccc(O)c(O)c1)CCc1ccc(O)cc1 — lower, 0%
- Cc1cc2nc(N=C3NC4(c5ccccn5)NC(=Nc5nc6cc(C)c(C)cc6[nH]5)NC4(c4ccccn4)N3)[nH]c2cc1C.O=C(O)C(F)(F)F (stereo not given) — lower, 3%
- O=C(O)C(F)(F)F.O=S(=O)(/C=C/c1ccccc1)N(Cc1ccc(-c2ccc(CNCCOc3ccccc3)cc2)cc1)CC1CCCCN1 (stereo not given) — higher, 99%
- N#Cc1cccc(CN2CCCN(Cc3cccc(C(=O)Nc4ccc(Cl)cc4)c3)CC2)c1.O=C(O)C(F)(F)F — higher, 46%
- COc1ccc(CNC2CCN(c3ccc(NC(=O)c4cccc(Cl)c4)cc3)CC2)cc1OC — higher, 26%
- Cc1cc(OCCCNC(=N)c2ccc3ccccc3c2)c(C(C)C)cc1Cl.Cc1ccc(S(=O)(=O)O)cc1 — higher, 89%
- N#Cc1ccc(-c2ccc(C(=O)NC3CCN(CCN4CCC(c5cn(CCO)c6ccccc56)CC4)CC3)cc2)cc1 — higher, 30%
- Cc1ccc(CCNCC(O)c2cccc(C(F)(F)F)c2)cc1.Cl (stereo not given) — lower, 0%
- COc1cc(NC(=O)C(c2ccc(Cl)cc2)C(C)C)cc(OC)c1 (stereo not given) — lower, 5%
- CCCCCCN1CCC(NCc2cccc3ccccc23)CC1.O=C(O)C(F)(F)F — higher, 21%
- N#Cc1ccc(CN2CCC(NC(=O)c3ccc(-c4nnc(-c5cccc6ccccc56)o4)cc3)CC2)cc1 — higher, 37%
- Cc1cccc(C(=O)Nc2ccnc(N(C)CCCN(C)Cc3cccc(O)c3)c2)c1.O=C(O)C(F)(F)F — higher, 27%
- FC(F)(F)c1ccc2[nH]c(-c3ccc(-c4cccc(CNCCc5cccnc5)c4)s3)nc2c1.O=C(O)C(F)(F)F — higher, 26%
- Cc1onc(-c2ccc(Cl)cc2)c1-c1ccnn1S(=O)(=O)c1ccc(Cl)cc1 — lower, 0%
- Cc1cc(NC(=O)Nc2ccc(I)c(OCCN(C)C)c2)ccc1Br.Cl — higher, 18%
- Cc1nc2cc(/C=C/C(=O)NC3CCC(CCN4CCc5ccc(C#N)cc5CC4)CC3)ccc2[nH]1.Cl (stereo not given) — lower, 7%
- CCN(CC)CCCN(CCCN(CC)CC)c1cc(C)nc(Nc2ccc3cc(Br)ccc3c2)n1.Cl — lower, 12%
- Clc1ccc(-c2ccc(CNCCCN3CCCC3)cc2)cc1 — higher, 47%
- Cc1ccc(-c2ccc3c(c2)C=C(C(=O)NC2CCN(CCNC(=O)c4cccs4)CC2)CCC3)cc1.O=C(O)C(F)(F)F — higher, 27%
- CCC(C)CN1C(=O)C(c2ccccc2)(c2ccccc2)N=C1N.O=CO (stereo not given) — lower, 11%
- CCOc1cc(Cl)c(C(C)NC(=O)c2cccc(OC)c2)cc1OCC (stereo not given) — higher, 29%
- COC(=O)c1cccc(CNCc2cccc(-c3ccc(-c4nc5cccc(C)c5[nH]4)s3)c2)c1.O=C(O)C(F)(F)F — lower, 0%
